The panel holds about 83,000 compounds, 20% with a hit somewhere; the sample as a whole holds those more often.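 Interpretation: 100, growth as untreated; towards 0, rising growth inhibition; 0, no net growth; 0 to -100, cell death. Compounds scoring below 10 were considered active.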 The source made the active and inactive calls.

This assay concerns MDA-MB-468 breast. In words: NCI-60 one-dose screen, 48 h (100 = growth as untreated, 0 = no growth, -100 = all killed). As to conditions: 10 µM unless noted.
As to `NC(N)=N/N=C/c1cccc(Cl)c1Cl`, the growth was 18.1% (inactive).

In the case of `CCOC(=O)c1sc2nc(-c3cc(OC)c(OC)c(OC)c3)nc(N3CCOCC3)c2c1C`, the growth was 11.3% (inactive).

As to `O=C(NCCNc1nccc(-c2c(-c3cccc(O)c3)nc3sccn23)n1)Nc1cccc(C(F)(F)F)c1`, the growth was -40.6% (active).

In the case of `CC(C)COC(=O)NC(C)(C)C`, the growth was 96.5% (inactive).

Take `CN(C)CSc1nc2ccccc2s1`: the growth is 110% (inactive).

For the molecule `CCN1C(=O)N(CC)C2Nn3c(s/c(=C4\C(=O)N(CCC(C)C)c5ccccc54)c3=O)=NC21` (stereo not given), the growth is 11.6% (inactive).

On to `CCCCCN1C=C/C(=C\C(=O)N(C)c2cccc3ccccc23)c2ccccc21`, for which the growth is 70.9% (inactive).

For the molecule `Nc1nc(Nc2ccccc2SSc2ccccc2Nc2nc(N)nc(-c3cccs3)n2)nc(-c2ccsc2)n1`, the growth is 115% (inactive).

In the case of `CCn1c(CSc2nc3ccccc3c(=O)n2CCc2ccccc2)n[nH]c1=S`, the growth was 85.6% (inactive).

Turning to `C(=N\Nc1ccccn1)/c1ccccn1`, the growth was -38.7% (active).

In the case of `O=C(Nc1ccc(N=Cc2c(O)[nH]c3ccccc23)cc1)Nc1nccs1`, the growth is -2.28% (active).

As to `Cc1cc(NS(=O)(=O)c2ccc(-c3cnc(C4CC4)o3)cc2)ccc1I`, the growth was 3.98% (active).

For `CCOC(=O)c1c(C)nc2c(c1N)/C(=C/c1ccc(OC)cc1)C(=O)N2Cc1ccccc1`, the growth is 66.7% (inactive).

Turning to `O=C1OCC2=C1C(c1ccccc1)c1cc3c(cc1N2CCO)OCCO3` (stereo not given), the growth is -63.7% (active).

For the molecule `O=C(N(c1ccccc1)c1ccccc1)n1cc(I)c2nc(Cl)nc(Cl)c21`, the growth was 27.8% (inactive).

The record behind these values is PubChem BioAssay (NCI).
